TRb SRC2 PPI = qHTS for Inhibitors of the Interaction of Thyroid Hormone Receptor and Steroid Receptor Coregulator 2; TRbeta-SRC2 peptide binding, fluorescence polarization; receptor liganded with 1 µM T3; Potency, µM (doses to about 106 µM), for inactives: at the highest dose activity change, negative = inhibition, usual class: inhibitors; 280,000 compounds, 0.065% hits; AID 1469, 2008;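 also: potency is read from the fitted curve at half-maximal effect; plate controls were bound peptide for no effect and peptide without receptor for full effect; nearly all actives have a fitted effect of over 50% in size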
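Human TRb LBD (0.6 uM) plus Texas Red-labeled SRC2 peptide (20 nM), 1uM T3, 5% DMSO, 5 hr at ambient temperature. Decreased polarization (555/632 nm) flags inhibition; data normalized to free and bound peptide controls.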
Eya2 phos inh = qHTS Assay for Inhibitors of the Phosphatase Activity of Eya2 | Protein phosphatase EYA2 (Homo sapiens), O00167 | recombinant Eya2, OMFP fluorescence dephosphorylation (OMFP is methylfluorescein phosphate) | Potency, µM (doses to about 76.9 µM), inactives show at the top dose activity, negative = inhibition, usual class: inhibitors | 330,000 compounds, 0.006% hits | AID 488837, 2010; also: potency is read from the fitted curve at half-maximal effect; % is scaled to controls: 0 for no effect and ±100 for the full control effect
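Eya2 protein (added as 0.2 uM solution) was preincubated with compound for 10 min at ambient temperature in 50 mM HEPES pH 7.5, 50 mM NaCl, 5 uM MgCl2, 0.05% BSA, 1 mM DTT. OMFP (added at 50 uM) then reacted 10 min; fluorescence read at 485/525 nm.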
TexasRed fluor = Total Fluorescence Counterscreen for Inhibitors of the Interaction of Thyroid Hormone Receptor and Steroid Receptor Coregulator 2 | TRb/SRC2 Texas Red total fluorescence interference | Potency, µM (series often up to 106 µM), inactives show at the highest dose fluorescence change, negative = quenching | 280,000 compounds, 0.29% hits | AID 1479, 2009; active = well fitted curve in either direction with a large enough effect; inconclusive = small, poorly fitted or top-dose-only effect; also: potency is read from the fitted curve at half-maximal effect; % is scaled to controls: 0 for no effect and ±100 for the full control effect
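Human TRβ ligand-binding domain (0.6 uM) and Texas Red SRC2 peptide (20 nM) in Tris buffer with 1 uM T3 and 5% DMSO were incubated with pinned compound for 5 hr at ambient temperature. Total fluorescence was computed as S + 2P (555/632 nm).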
TSHR antagonist = Antagonists of the Thyroid Stimulating Hormone Receptor: HTS campaign; TSHR-expressing cells, TSH-stimulated cAMP HTRF, 2 h; hits give low values; activity change, negative = inhibition, % at 11.5 µM; Thyrotropin receptor (Homo sapiens), P16473; 330,000 compounds, 0.2% hits; AID 504810, 2011;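 active = activity change below a set negative limit, meaning inhibition stronger than a set level, cut at about -70% in these data; inconclusive = activity change between two set negative limits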; also: % is scaled to controls: 0 for no effect and ±100 for the full control effect
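Inhibition of cAMP made by TSHR-expressing cells under TSH stimulation (4nM final, EC80; 2 h, 37 deg C) is quantified with a one-step lysis HTRF kit, anti-cAMP cryptate versus cAMP-d2.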
USP2a block = qHTS Assay for Inhibitors of Ubiquitin-specific Protease USP2a Using CHOP2 as the Reporter | Ubiquitin carboxyl-terminal hydrolase 2 (Homo sapiens), O75604 | USP2 core, Ub-CHOP2 coupled fluorogenic reporter, 485/531 | Potency, µM (titrated, usually from 38.3 µM), for inactives: at the top dose activity change, negative = inhibition, hits mostly inhibitors | 330,000 compounds, 0.01% hits | AID 463254, 2010;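 also: potency is read from the fitted curve at half-maximal effect; plate controls were DMSO wells for no effect and full inhibition by NEM control for full effect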
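USP2 core (10nM final) preincubated 30min RT with compound in 20mM Tris-HCl pH 8.0, 2mM CaCl2, 2mM beta-mercaptoethanol, 0.05% CHAPS; 25nM Ub-CHOP2 plus 25nM reporter substrate added, fluorescence (Ex485/Em531) read after 60min.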
CBFb-RUNX1 inh = qHTS Assay for Compounds Blocking the Interaction Between CBF-beta and RUNX1 for the Treatment of Acute Myeloid Leukemia; Runt-related transcription factor 1 (Homo sapiens) + Core-binding factor subunit beta …; AlphaScreen CBFb-His/RUNX1-biotin binding, biochemical; Potency, µM (highest dose often 59.8 µM), inactives show top-dose activity, negative = inhibition, most hits filed as inhibitors; 230,000 tested, under 10 active; also: % of control where 0% means no effect
Target sequence (Q01196 whole entry, looked up): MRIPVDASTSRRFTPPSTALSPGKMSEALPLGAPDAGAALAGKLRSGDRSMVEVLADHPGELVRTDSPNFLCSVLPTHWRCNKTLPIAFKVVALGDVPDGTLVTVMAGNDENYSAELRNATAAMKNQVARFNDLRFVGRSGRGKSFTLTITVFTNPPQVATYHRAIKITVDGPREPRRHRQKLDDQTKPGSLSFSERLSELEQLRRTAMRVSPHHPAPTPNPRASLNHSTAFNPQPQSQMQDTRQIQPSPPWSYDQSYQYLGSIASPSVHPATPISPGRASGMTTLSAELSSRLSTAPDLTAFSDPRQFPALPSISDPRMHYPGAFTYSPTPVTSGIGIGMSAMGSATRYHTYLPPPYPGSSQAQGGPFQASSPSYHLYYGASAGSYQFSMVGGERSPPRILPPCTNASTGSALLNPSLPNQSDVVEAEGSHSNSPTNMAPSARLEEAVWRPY
Target sequence (Q13951 whole entry, looked up): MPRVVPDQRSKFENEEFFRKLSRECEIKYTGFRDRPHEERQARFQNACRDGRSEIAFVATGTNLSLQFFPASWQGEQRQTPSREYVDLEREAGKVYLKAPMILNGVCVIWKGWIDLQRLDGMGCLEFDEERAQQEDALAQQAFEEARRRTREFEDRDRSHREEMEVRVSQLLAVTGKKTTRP
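CBF-beta (His) and RUNX1 (biotin), 30 nM each; 20 min preassociation; + compound, 15 min; + beads 50 ng each (Ni, streptavidin), 90 min; RT; AlphaScreen read.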
Numbers without * were called inactive; ! = not active in a repeat; [ ] = dose if it differs, or a comment. The list is not random: actives were taken first. Their share in the collection is about 0.38%. Unless noted, calls follow the shape of the dose curve; as a rule, active = well fitted curve in the direction sought with a large enough effect; inconclusive = small, poorly fitted or top-dose-only effect, or another doubt; inactive = no such curve, though single readings can be large; an effect the other way counts as inactive or inconclusive.

Screening O=C(O)CCCCCCC(=O)O returned TRb SRC2 PPI 1%[201 µM] and TexasRed fluor 3%[201 µM].
Screening CC(C)NC(=O)c1sc(=S)n2c1[nH]c(=O)c1ccc(C(=O)NCCc3ccc(Cl)cc3)cc12 returned Eya2 phos inh 9%, TSHR antagonist inconclusive and USP2a block 0%.
Cc1ccc(OCC(=O)N(Cc2ccco2)Cc2ccco2)cc1 was read as TRb SRC2 PPI -12% and TexasRed fluor 0%.
CC(=O)CSc1nnc2cc(C)c3cc(C)cc(C)c3n12 was read as TRb SRC2 PPI -14% and TexasRed fluor 25µM*[quencher].
`COc1ccc(CCNC(=O)c2cnc3sc(N4CCOCC4)nn3c2=O)cc1` gave TRb SRC2 PPI -6% and TexasRed fluor inconclusive.
For COc1cccc(N2CCN(c3ncnc4c3[nH]c3ccccc34)CC2C)c1 (stereo not given) the results were TRb SRC2 PPI -7%, Eya2 phos inh -7%, TexasRed fluor -2%, TSHR antagonist -100*, USP2a block 2% and CBFb-RUNX1 inh -24%.
O=C(O)c1ccc(CN2C(=O)c3cccc4c([N+](=O)[O-])ccc(c34)C2=O)cc1 was read as Eya2 phos inh inconclusive, TSHR antagonist -40 and USP2a block 11%.
For COc1ccc(OC)c2c1C(=O)c1ccccc1C2=O the results were TRb SRC2 PPI -7%, Eya2 phos inh 40%, TexasRed fluor -4%, TSHR antagonist 0, USP2a block inconclusive and CBFb-RUNX1 inh 2%.
For Cc1cccc(NC(=O)Cn2c(=O)n(Cc3ccccc3)c(=O)c3sc4ccccc4c32)c1 the results were TRb SRC2 PPI -28%[53 µM] and TexasRed fluor 25µM*[quencher].
COc1c(O)cc2oc(-c3ccc(O)cc3)cc(=O)c2c1O was read as TRb SRC2 PPI 11%, Eya2 phos inh -3%, TexasRed fluor -8%, TSHR antagonist -2, USP2a block 6% and CBFb-RUNX1 inh 7%.
Screening NC(C(=O)O)C(O)c1ccc(O)c(O)c1 (stereo not given) returned TRb SRC2 PPI 6% and TexasRed fluor -17%.
`CC(=O)N1c2ccc(S(=O)(=O)NCCC(=O)Nc3cccc(Cl)c3)cc2CC1C` (stereo not given) gave Eya2 phos inh 1%, TSHR antagonist -126* and USP2a block 1%.
`CC1=CC(C)(C)N2C(=O)C(=Nc3ccc(O)cc3)c3cccc1c32` gave TRb SRC2 PPI 35µM*, Eya2 phos inh 8%, TexasRed fluor 3%, TSHR antagonist -5, USP2a block 2% and CBFb-RUNX1 inh inconclusive.
Screening COc1cc(-c2ccc(N=Nc3ccc4c(S(=O)(=O)O)cc(S(=O)(=O)O)c(N)c4c3O)c(OC)c2)ccc1N=Nc1ccc2c(S(=O)(=O)O)cc(S(=O)(=O)O)c(N)c2c1O returned TRb SRC2 PPI 25µM* and TexasRed fluor 16µM*[fluorescent].
For O=C(O)c1ccc2c(c1)C(=O)N([C@H](Cc1ccc(-c3ccccc3)cc1)C(=O)O)C2=O the results were TRb SRC2 PPI -7%, Eya2 phos inh 5%, TexasRed fluor -2%, TSHR antagonist -1, USP2a block 3% and CBFb-RUNX1 inh 11%.
CCC(=O)NC1=C(Cl)C(=O)C(NC(=O)CC)=C(Cl)C1=O was read as TRb SRC2 PPI 8%, Eya2 phos inh -3%, TexasRed fluor 0%, TSHR antagonist -86*, USP2a block -1% and CBFb-RUNX1 inh 7%.
For CSC1=NSC2=NC(=O)/C(=C\c3coc4ccccc4c3=O)C(=N)N12 the results were TRb SRC2 PPI 21%, Eya2 phos inh inconclusive, TexasRed fluor -17%, TSHR antagonist -91*, USP2a block inconclusive and CBFb-RUNX1 inh 6%.
`CCN(C(=O)CSc1nnc(-c2ccccc2)o1)c1c(N)n(Cc2ccccc2)c(=O)[nH]c1=O` gave TRb SRC2 PPI 4%, Eya2 phos inh -3%, TexasRed fluor 3%, TSHR antagonist -109*, USP2a block -2% and CBFb-RUNX1 inh 6%.
`Nc1nc(SCC(=O)N2CCN(c3ccccc3)CC2)n[nH]1` gave Eya2 phos inh 1%, TSHR antagonist 1 and USP2a block 0%.
Screening Oc1cc(O)cc(/C=C/c2ccc(O)c(O)c2)c1 returned TRb SRC2 PPI inconclusive, Eya2 phos inh -1%, TexasRed fluor 50µM*![quencher], TSHR antagonist -19, USP2a block 1% and CBFb-RUNX1 inh inconclusive.
For Cc1ccc(S(=O)(=O)Cc2ccc(C(=O)N3CCN(c4cccc(Cl)c4)CC3)o2)cc1 the results were TRb SRC2 PPI 4% and TexasRed fluor -2%.
For CCCCCCCCOC(=O)c1cc(O)c(O)c(O)c1 the results were TRb SRC2 PPI 5%[201 µM] and TexasRed fluor -3%[201 µM].
Screening CC(C)(N=C=O)c1cccc(C(C)(C)N=C=O)c1 returned TRb SRC2 PPI 0%[201 µM] and TexasRed fluor -6%[201 µM].
`O=c1cc(-c2ccccc2)oc2cc(O)c(O)c(O)c12` gave TRb SRC2 PPI inconclusive, Eya2 phos inh 3%, TexasRed fluor 45µM*![quencher], TSHR antagonist -18, USP2a block -1% and CBFb-RUNX1 inh inconclusive.
O=C(O)C1Nc2c(O)cc(Cl)c([N+](=O)[O-])c2C2C=CCC12 (stereo not given) was read as TRb SRC2 PPI inconclusive, Eya2 phos inh 11%, TexasRed fluor 13µM*[quencher], TSHR antagonist -6 and USP2a block inconclusive.
`CC(=O)NNc1cc(N2CCOCC2)nc(N2CCOCC2)n1` gave TRb SRC2 PPI 28µM*, Eya2 phos inh 13%, TexasRed fluor 32µM*[fluorescent], TSHR antagonist 10, USP2a block 13% and CBFb-RUNX1 inh -10%.
For CCOC(=O)c1c(C)oc2nc(C)nc(N3CCN(c4ccc(C)cc4C)CC3)c12 the results were TRb SRC2 PPI -11% and TexasRed fluor 447µM*[quencher].
For CCCOc1ccc(C2C(=O)N(C3CCCCC3)CC(=O)N2CCc2ccccc2)cc1OC (stereo not given) the results were TRb SRC2 PPI -9% and TexasRed fluor -2%.
`COc1ccc(CCNC(=O)CCc2cn(Cc3ccc(F)cc3)c3ccccc23)cc1OC` gave TRb SRC2 PPI 5% and TexasRed fluor -5%.

Screening results as filed in PubChem.
